From PubChem
SMN2 splice up = increases expression of the SMN2 splice variant; Potency, µM (titrated, usually from 46.1 µM), hits mostly activators; AID 1458; HEK293 SMN2-luciferase splicing reporter, luminescence, 30-36 h; hit rate 2.8% among 210,000; further: nearly all actives have a fitted effect of over 55% in size
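qHTS luciferase splicing reporter: luminescence rises when SMN2 exon 7 is included in transfected HEK293 cells. Compound exposure lasted 30-36 h at 37C, with 4.5 mM final sodium butyrate as control, followed by a ONE-Glo read.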
FLuc modulator = counter-screen for miR-21 project: firefly luciferase inhibitors or activators. hit rate 6.9% among 360,000. Potency, µM (highest dose often 57.5 µM), hits mostly inhibitors. purified FLuc, Km substrates, luminescence inhibition. P08659. AID 588342; further: nearly all actives have a fitted effect of over 55% in size
Target sequence (P08659 whole entry, looked up): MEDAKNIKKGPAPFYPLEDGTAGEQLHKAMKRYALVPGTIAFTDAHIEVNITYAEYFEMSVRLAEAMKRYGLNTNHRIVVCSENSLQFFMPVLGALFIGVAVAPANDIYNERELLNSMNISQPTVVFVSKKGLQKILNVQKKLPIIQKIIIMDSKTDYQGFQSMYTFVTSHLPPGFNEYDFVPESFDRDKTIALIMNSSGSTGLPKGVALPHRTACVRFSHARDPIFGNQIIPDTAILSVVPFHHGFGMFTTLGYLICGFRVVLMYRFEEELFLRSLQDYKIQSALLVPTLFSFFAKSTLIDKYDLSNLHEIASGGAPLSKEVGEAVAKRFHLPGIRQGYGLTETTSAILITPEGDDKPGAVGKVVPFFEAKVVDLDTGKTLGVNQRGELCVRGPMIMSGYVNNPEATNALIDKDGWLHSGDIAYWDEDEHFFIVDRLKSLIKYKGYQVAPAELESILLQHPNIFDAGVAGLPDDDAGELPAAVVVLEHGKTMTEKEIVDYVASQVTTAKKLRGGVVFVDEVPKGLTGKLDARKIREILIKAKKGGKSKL
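Purified P. pyralis luciferase (10nM final) with 10uM D-luciferin and 10uM ATP (Km levels) in 50mM Tris acetate pH 7.5, 10mM Mg acetate, 0.01% Tween-20, 0.05% BSA; qHTS 6-point titration, ~60 µM downward; luminescence read.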
NPC1 prom act = activates the NPC1 promoter | Huh7 NPC1 promoter luciferase reporter, 24 h | Potency, µM (series often up to 9.22 µM), usual class: activators | hit rate 2.4% among 320,000 | AID 485313; further: nearly all actives have a fitted effect of over 60% in size
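Huh7 cells stably carrying NPC1 promoter–luciferase, plated in Opti-MEM with 10% FBS for 2 h, were exposed to compound in DMSO for 24 h at 37 °C; luciferase reagent was added for 10 min and luminescence read.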
KinaseGlo FLuc = counter-screen: inhibitors of Kinase-Glo firefly luciferase; Q27757; AID 1379; Kinase-Glo luciferase, ATP luminescence, 8 min; Potency, µM (titrated, usually from 38.3 µM), hits mostly inhibitors; hit rate 0.28% among 200,000; further: nearly all actives have a fitted effect of over 60% in size
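Kinase-Glo luciferase light output from ATP and luciferin was measured with 10 uM ATP, within the enzyme's linear range. Buffer: 50 mM imidazole pH 7.2, 50 mM KCl, 7 mM MgCl2, 0.01% Tween 20, 0.05% BSA; luminescence read after 8 min at ambient temperature.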
ELG1 genotox = inducers of genotoxicity in HEK293T ELG1-luciferase cells; HEK293T ELG1-luciferase reporter, luminescence, 16 h; Potency, µM (titrated, usually from 46 µM), actives largely listed as activators; hit rate 1.3% among 330,000; AID 504466; further: nearly all actives have a fitted effect of over 60% in size
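Genotoxicity was scored as increased ELG1-luciferase reporter signal, measured by ONE-Glo luminescence (30 min, room temperature). Compound or vehicle exposure of the HEK293T reporter cells lasted 16 hr at 37°C.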
Rab9 promoter act = Rab9 promoter activation. Potency, µM (doses to about 9.22 µM), usual class: activators. Huh7 Rab9 promoter-luciferase reporter, luminescence, 24 h. hit rate 2.8% among 320,000; further: nearly all actives have a fitted effect of over 60% in size
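Rab9 promoter-driven luciferase in stably transfected Huh7 cells; 1500 cells/well rested 2 h, exposed to compound in DMSO for 24 h at 37 °C, 5% CO2. Luminescence read 10 min after adding luciferase reagent at ambient temperature.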
Hits are given with their value; - = inactive; ? = inconclusive; . = not tested or not shown; [ ] = remark or other dose. Only some compounds are listed: those with a hit (about 7.3% of all), similar ones and a draw of the others. The call rests on the fitted dose curve; in most records, active means well fitted curve in the direction sought with a large enough effect; inconclusive means small, poorly fitted or top-dose-only effect, or another doubt; inactive means no such curve, though single readings can be large; an effect the other way counts as inactive or inconclusive.

SMILES | SMN2 splice up | FLuc modulator | NPC1 prom act | KinaseGlo FLuc | ELG1 genotox | Rab9 promoter act
CCCC1=NN2C(=N)/C(=C\c3cc(C)n(Cc4ccccc4)c3C)C(=O)N=C2S1 | . | ? | - | . | - | -
CC(=O)c1c(C)[nH]c(C(=O)Nc2ccc(Cl)c(S(=O)(=O)N(C)C)c2)c1C | 11µM | 17µM | 3.5µM | - | 18µM | 3.2µM
CCOC(=O)c1cnc2c(C(=O)OCC)cnn2c1N | . | ? | ? | . | - | 4µM
Cc1ccc(CC(=O)c2ccc(Cl)cc2)cc1 | . | 4.8µM | ? | . | ? | ?
CCOc1ccc2oc(C(=O)Nc3nccs3)c(C)c2c1 | . | . | . | . | 2.6µM | .
Cc1ccc2nc(C)cc(Nc3ccc([N+](=O)[O-])cc3)c2c1 | - | - | - | - | 5.8µM | -
O=C1CCCCC1Sc1nnc(-c2ccc3c(c2)OCO3)o1 (stereo unspecified) | ? | 0.6µM | 0.2µM | - | - | 0.1µM
CC(=O)c1cccc(Nc2nc(-c3sc(N)nc3C)cs2)c1 | . | 17µM | - | . | - | -
COc1cc(NC(=O)COC(=O)c2n[nH]c3ccccc23)c(C)cc1[N+](=O)[O-] | - | - | - | - | - | -
CC1CCCC(C)N1C(=O)COC(=O)C(Cc1ccccc1)NC(=O)c1cccs1 (stereo unspecified) | - | - | - | - | - | -
CCCNc1nc2c(c(=O)[nH]c(=O)n2C)n1Cc1cccc(Br)c1 | - | - | - | - | ? | -
CCOC(=O)COc1ccc(C)cc1C(=O)c1ccn2nc(-c3ccc(C)cc3)cc2n1 | - | - | . | . | . | .
Cc1cccc(NC(=S)NC(=O)/C=C/c2ccccc2)n1 | - | - | ? | - | - | 2.51µM
O=C(NC1CCCCC1)c1ccc(-c2ccccc2[N+](=O)[O-])o1 | . | 3.8µM | 0.71µM | . | 2.1µM | 1.4µM
Cc1nc(Nc2ccc3c(c2)OCCO3)c2oc3ccccc3c2n1 | - | ? | - | - | - | -
CCOc1ccc(-n2ccc(=O)c(C(=O)O)n2)cc1 | . | - | - | . | - | -
COc1cc(C(=O)Nc2nc3ccccc3[nH]2)cc(OC)c1OC | - | ? | - | - | - | -
Cc1nc(NC(=O)/C=C/c2ccccc2)sc1C(=O)Nc1ccccc1 | - | - | - | - | - | -
COc1ccc(NC(=O)COc2ccc(-c3ccccc3)cc2)cc1 | . | - | - | . | - | -
CC(C)(C)NC(=O)COc1ccc(-c2ccccc2)cc1 | - | 19µM | ? | - | ? | -
COc1cc(SC)ccc1C(=O)NCCc1c[nH]c2ccccc12 | . | ? | - | . | - | -
CCCCOC(=O)c1ccc(NC(=O)c2c(OC)cccc2OC)cc1 | - | - | - | - | - | -
O=C(Nc1ccccn1)c1ccc([N+](=O)[O-])cc1Cl | - | ? | - | - | - | -
Cc1ccc(SC(C)c2nc(-c3ccncc3)no2)cc1 (stereo unspecified) | - | - | - | - | - | -
CCOC(=O)c1cc(C(=O)Nc2ccccc2F)nn1C | 12.6µM | 8.49µM | 2.24µM | - | 4.47µM | 2µM
SMILES | SMN2 splice up | FLuc modulator | NPC1 prom act | KinaseGlo FLuc | ELG1 genotox | Rab9 promoter act
Brc1ccc(-c2nnc(-c3ccc4c(c3)OCO4)o2)o1 | 11µM | 1.7µM | 2µM | - | ? | 1µM
Cc1ccc(NC(=O)C2=C(O)c3sccc3N(C)S2(=O)=O)cc1 | ? | 8.5µM | - | - | - | -
COc1ccc(CNC(=O)c2c(C)nc3ccccn23)cc1 | - | - | - | - | - | -
CC(=Nc1ccc(C)cc1C)c1sc2ccccc2c1O | 11µM | 0.76µM | ? | - | ? | 3.5µM
CN(C(=O)c1cccc(Nc2ccc(-c3ccc4c(c3)OCCO4)nn2)c1)C1CCCCC1 | - | 0.95µM | ? | ? | - | ?
O=C(O)c1cccc(N/N=C/c2cccs2)c1 | 0.14µM | 0.43µM | ? | - | ? | ?
S=C(NCc1ccccc1)Nc1ccc2cn[nH]c2c1 | . | ? | - | . | - | -
O=[N+]([O-])c1ccc(NC(=S)N2CCN(S(=O)(=O)c3ccccc3)CC2)cc1 | . | - | - | . | - | -
Fc1ccc(OCCCCCn2ccnc2)cc1 | . | - | - | . | - | -
Cc1ccc(N/C=C/C(=O)c2sc(-c3ccccc3)nc2C)cc1 | - | 6.01µM | - | - | - | -
CC(C)N(C(=O)NC(=O)NCC1CCCO1)S(C)(=O)=O (stereo unspecified) | - | - | - | - | - | -
Cc1nc(NC(=S)Nc2ccccc2)sc1C | 16µM | 2.7µM | ? | - | - | ?
O=S(=O)(NCC(c1ccc2c(c1)OCO2)N1CCOCC1)c1ccc(F)cc1 (stereo unspecified) | . | - | - | . | - | -
O=C(O)C1CSC(c2ccccc2)N1C(=O)c1ccco1 (stereo unspecified) | - | - | - | - | - | -
CCOC(=O)CC1=C(C(=O)OCC)C(c2ccc(C)o2)C(C#N)=C(N)O1 (stereo unspecified) | - | - | - | - | - | -
O=C(C#Cc1ccccc1)c1ccco1 | . | 15.1µM | - | . | - | -
O=C(c1ccc(-c2ccc([N+](=O)[O-])cc2Cl)o1)N1CCOCC1 | ? | 17µM | - | - | ? | ?
COc1ccc(NC(=O)CN(C)C(=O)CSc2ccc(Br)cc2)cc1 | . | - | - | . | - | -
O=C(Nc1cccc(/C=C/c2ccccn2)c1)c1ccc(-n2cncn2)c([N+](=O)[O-])c1 | . | 24µM | - | . | - | -
COc1ccc2cc3cc(C(=O)N4CCN(c5ccccc5)CC4)oc3nc2c1 | - | ? | - | - | - | -
O=C(CCn1nnc2ccccc21)N1CCN(c2ccccc2)CC1 | - | ? | - | - | ? | ?
CCc1ccccc1NC1=NCC(=O)N1Cc1ccc(OC)cc1 | . | - | - | . | - | -
COc1ccc(C2(C)NC(=O)N(CC(=O)Nc3ccc(-c4nc5ccc(C)cc5s4)cc3)C2=O)cc1 (stereo unspecified) | 7.08µM | 3.38µM | 3.98µM | - | ? | 2.24µM
CC(C)(C)c1ccc(C(=O)Nc2nnc(SCC(=O)NCC3CCCO3)s2)cc1 (stereo unspecified) | . | 0.076µM | 0.5µM | . | ? | 0.32µM
O=C(c1ccc2c3n(nc2c1)-c1ccc(Cl)cc1CO3)N1CCCCC1 | . | 5.4µM | 2.2µM | . | ? | 1.8µM
SMILES | SMN2 splice up | FLuc modulator | NPC1 prom act | KinaseGlo FLuc | ELG1 genotox | Rab9 promoter act
Cc1ccc2nc(C3CCCCC3)[nH]c2c1 | . | 9.5µM | 1.8µM | . | ? | 2.8µM
O=S(=O)(NC1CCCCC1NCc1ccco1)c1ccc(Cl)cc1 (stereo unspecified) | - | - | - | - | - | -
CC(C)CC(=O)Nc1ccc2c(c1)oc1ccccc12 | 5.62µM | 2.13µM | 1µM | - | - | 1µM
COc1ccc(-c2cn3ccccc3n2)cc1 | . | 0.76µM | 0.56µM | . | 1.3µM | 0.4µM
CCOC(=O)C1=C(C)NC(C)=C(C(=O)OCC)C1C(=O)OCC(=O)N1CCc2ccccc21 | - | - | - | - | 18µM | -
Cc1[nH]nc(Nc2ccccc2)c1[N+](=O)[O-] | - | ? | - | - | - | -
CCn1c(N2CCC(Cc3ccccc3)CC2)nc2c1c(=O)[nH]c(=O)n2C | - | - | - | - | - | -
COc1ccc(-c2cc(N3C(=O)Nc4ccccc4N3O)n[nH]2)c(OC)c1 | - | 15µM | - | - | - | -
CC(C)(C)Nc1nc(-c2ccc3c(c2)CCN3C(=O)C2CC2)cs1 | . | 3µM | 1.8µM | . | ? | ?
